Measurements taken from PubChem BioAssay (Tox21).
Active and inactive are the calls of the source. Calls follow the shape of the dose curve; as a rule, active = well fitted curve in the direction sought with a large enough effect in the repeat runs; inconclusive = weak or mixed curves; inactive = flat fitted curve, though single readings scatter. Non-standard residues stand in square brackets, D forms with d. Residues, ends and D or L forms follow the SMILES beside them. pGlu = O=C1CC[C@@H](C(=O)O)N1

Assays:
[1] = qHTS assay to test for compound auto fluorescence at 535 nm (green) in HEK293 cells (AID 720680)
[2] = qHTS assay to test for compound auto fluorescence at 460 nm (blue) in HEK293 cell free culture (AID 720681)
Method in brief: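 Test compounds were pinned into cell-free culture medium (DMEM with 10% FBS) and fluorescence was read directly at Ex/Em 405/460 nm. Signals were expressed as fluorescence equivalents of triamterene, with DMSO vehicle as control.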

[3] = qHTS assay to test for compound auto fluorescence at 535 nm (green) in HEK293 cell free culture (AID 720682)
Method in brief: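 Cell-free medium (DMEM, 10% FBS) receives compound or DMSO by pintool. Plate read directly at Ex 485/Em 535 nm. Signal converted to fluorescein equivalency.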

[4] = qHTS assay to test for compound auto fluorescence at 590 nm (red) in HEK293 cell free culture (AID 720683)
Method in brief: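 Tox21 10K library compounds were pinned into cell-free DMEM with 10% FBS and fluorescence was read at excitation 540 nm. Activity is expressed as Rose Bengal sodium equivalency.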

[5] = qHTS assay to test for compound auto fluorescence at 590 nm (red) in HepG2 cell free culture (AID 720684)
Method in brief: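 Red fluorescence (540 nm excitation, 590 nm emission) was measured after compound transfer into cell-free MEM supplemented with 10% FBS. Values are equivalencies against Rose Bengal sodium.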

[6] = qHTS assay to test for compound auto fluorescence at 460 nm (blue) in HepG2 cell free culture (AID 720685)
Method in brief: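 Compound (23 nL) or DMSO pinned into cell-free MEM with 10% FBS; blue fluorescence read at 405/460 nm excitation/emission, expressed as auto-fluorescence equivalency to triamterene.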

[7] = qHTS assay to test for compound auto fluorescence at 535 nm (green) in HepG2 cell free culture (AID 720686)
[8] = qHTS assay to test for compound auto fluorescence at 460 nm (blue) in HepG2 cells (AID 720687)
Method in brief: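 Cells (2,000/well in MEM with 10% FBS) attached overnight at 37 C, then were exposed to compound or DMSO for 1 hr at 37 C, 5% CO2. Fluorescence read at Ex/Em 405/460 nm, expressed as triamterene-equivalent signal.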

Measured: Potency

O=C(O)CO.[NH2-].[NH2-].[Pt+2]
inactive: all assays above

NC(Cc1ccccc1)C(=O)O (stereo not drawn)
inactive: all assays above

CNC(=O)c1c(I)c(C(=O)NCC(=O)Nc2c(I)c(C(=O)O)c(I)c(C(=O)NCCO)c2I)c(I)c(N(C)C(C)=O)c1I
not listed: [8]
inactive: all other assays above

C=CCOc1ccc(CC(=O)O)cc1Cl
not listed: [8]
inactive: all other assays above

CO[C@H]1C=CO[C@@]2(C)Oc3c(C)c(O)c4c(O)c(c5c(nc6cc(C)ccn65)c4c3C2=O)NC(=O)/C(C)=C\C=C[C@H](C)[C@H](O)[C@@H](C)[C@@H](O)[C@@H](C)[C@H](OC(C)=O)[C@@H]1C
inactive: all assays above

CC(=O)Nc1ccc(OC(=O)c2ccccc2O)cc1
inactive: all assays above

Nc1nc2[nH]cc(CCc3ccc(C(=O)N[C@@H](CCC(=O)O)C(=O)O)cc3)c2c(=O)[nH]1
inactive: all assays above

CN=C1C=CC(=C(c2ccc(N(C)C)cc2)c2ccc(N(C)C)cc2)C=C1
not listed: [8]
inactive: all other assays above

CC(=O)N[C@@H](C=O)[C@@H](O)[C@H](O)[C@H](O)CO
inactive: all assays above

CN1CCN(CCC=C2c3ccccc3Sc3ccc(S(=O)(=O)N(C)C)cc32)CC1
inactive: all assays above

CC(C(=O)O)c1ccc(C2CCCCC2)c2ccccc12 (stereo not drawn)
inactive: all assays above

CS(=O)(=O)Nc1cc2occ(NC=O)c(=O)c2cc1Oc1ccccc1
inactive: all assays above

CC1(C)S[C@@H]2[C@H](NC(=O)C(N)c3ccccc3)C(=O)N2[C@H]1C(=O)OC1OC(=O)c2ccccc21 (stereo partly drawn)
inactive: all assays above

CC(C)(C)CC(=O)OCC(=O)[C@@]12OC(C)(C)O[C@@H]1C[C@H]1[C@@H]3CCC4=CC(=O)C=C[C@]4(C)[C@@]3(F)[C@@H](O)C[C@@]12C
inactive: all assays above

O=C(NOC[C@H](O)CO)c1ccc(F)c(F)c1Nc1ccc(I)cc1F
not listed: [8]
inactive: all other assays above

COc1c(O[C@@H]2O[C@H](CO)[C@@H](O)[C@H](O)[C@H]2O)cc2c(c1OC)-c1ccc(SC)c(=O)cc1[C@@H](NC(C)=O)CC2
not listed: [8]
inactive: all other assays above

CC(O)CN(C)C (stereo not drawn)
not listed: [8]
inactive: all other assays above

CCOC(=O)Oc1c(OC)cc(C(=O)O[C@@H]2C[C@@H]3CN4CCc5c([nH]c6cc(OC)ccc56)[C@H]4C[C@@H]3[C@H](C(=O)OC)[C@H]2OC)cc1OC
not listed: [7] | [8]
inactive: all other assays above

CCOC(=O)Nc1ccc2c(c1)N(C(=O)CN(C)C)c1ccccc1CC2
inactive: all assays above

COC(=O)[C@H]1[C@H]2C[C@@H]3c4[nH]c5ccccc5c4CCN3C[C@H]2C[C@@H](OC(=O)c2cc(OC)c(OC)c(OC)c2)[C@@H]1OC
inactive: all assays above

CC[C@H]1OC(=O)[C@H](C)[C@@H](O[C@H]2C[C@@](C)(OC)[C@@H](O)[C@H](C)O2)[C@H](C)[C@@H](O[C@@H]2O[C@H](C)C[C@H](N(C)C)[C@H]2O)[C@](C)(O)C[C@@H](C)[C@@H]2N[C@@H](COCCOC)O[C@@H]([C@H]2C)[C@]1(C)O
inactive: all assays above

CC[C@H](C)[C@H](NC(=O)[C@H](Cc1ccccc1)NC(=O)[C@H](C)NC(=O)[C@H](CC(=O)O)NC(=O)[C@H](CCCCN)NC(=O)[C@H](CO)NC(=O)[C@@H]1CCCN1C(=O)[C@@H]1CCC(=O)N1)C(=O)NCC(=O)N[C@@H](CC(C)C)C(=O)N[C@@H](CCSC)C(N)=O ([pGlu]PSKDAFIGLM-NH2)
inactive: all assays above
